# Assay results reported in article PMC7862700, “An all-to-all approach to the identification of sequence-specific readers for epigenetic DNA modifications on cytosine”.
# Assays:
# Assay in all cases: DAPPL (digital affinity profiling via proximity ligation, sequencing); 10 mM Tris-HCl pH 7.5, 50 mM NaCl, 1 mM DTT, 4% glycerol, room temperature, 30 min; GST-TFs on glutathione beads, 16-mer random dsDNA library, 0.1% formaldehyde crosslink after washing; high values mean tight binding
# Conditions in all cases: protein: recombinant; tags: N-terminal GST; dsDNA, one strand shown
# FLI1 = biological target: T1, FLI1 (Homo sapiens, UniProt Q01543 1-452)
# T1 sequence: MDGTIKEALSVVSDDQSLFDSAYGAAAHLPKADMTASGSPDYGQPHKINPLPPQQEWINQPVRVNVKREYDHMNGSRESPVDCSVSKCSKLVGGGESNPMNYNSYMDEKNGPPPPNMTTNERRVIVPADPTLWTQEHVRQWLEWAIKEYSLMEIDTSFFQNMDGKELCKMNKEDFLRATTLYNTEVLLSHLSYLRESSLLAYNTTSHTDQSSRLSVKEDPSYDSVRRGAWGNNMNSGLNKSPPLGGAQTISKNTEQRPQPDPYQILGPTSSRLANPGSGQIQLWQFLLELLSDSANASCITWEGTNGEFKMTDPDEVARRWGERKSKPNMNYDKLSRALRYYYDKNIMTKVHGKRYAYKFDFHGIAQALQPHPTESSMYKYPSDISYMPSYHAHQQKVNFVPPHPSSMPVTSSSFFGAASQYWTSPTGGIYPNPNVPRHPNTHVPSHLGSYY
# Outline: (§1)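 After expression in yeast as GST fusions, human transcription factors were bound to glutathione beads, DNA-barcoded and mixed with a tag-only sample. The pools were incubated with 200 nmole of a 16-mer random double-stranded DNA library in Tris/NaCl/DTT/glycerol buffer (30 min, room temperature), washed and crosslinked with 0.1% formaldehyde. Proximity ligation with BsaI/T4 ligase ran for 1 h at 37 °C, before PCR amplification and sequencing on an Illumina NextSeq500. Binding signal is a hexamer's read frequency for a factor divided by its frequency for the tag-only sample.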
# ELK1 = biological target: T2, ELK1 (Homo sapiens, UniProt P19419 1-428)
# T2 sequence: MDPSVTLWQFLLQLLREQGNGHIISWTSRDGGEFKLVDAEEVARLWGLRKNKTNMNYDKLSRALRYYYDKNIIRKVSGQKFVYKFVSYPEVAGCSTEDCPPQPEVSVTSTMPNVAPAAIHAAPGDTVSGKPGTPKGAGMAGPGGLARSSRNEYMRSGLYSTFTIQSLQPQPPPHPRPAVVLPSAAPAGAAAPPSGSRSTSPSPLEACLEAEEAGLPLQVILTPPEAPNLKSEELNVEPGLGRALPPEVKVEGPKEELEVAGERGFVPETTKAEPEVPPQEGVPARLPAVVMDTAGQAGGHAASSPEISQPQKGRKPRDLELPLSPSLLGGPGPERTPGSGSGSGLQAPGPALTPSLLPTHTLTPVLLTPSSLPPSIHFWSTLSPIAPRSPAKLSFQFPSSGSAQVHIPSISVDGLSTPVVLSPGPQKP
# Outline: as §1
# GABPA = biological target: T3, GABPA (Homo sapiens, UniProt Q06546 1-454)
# T3 sequence: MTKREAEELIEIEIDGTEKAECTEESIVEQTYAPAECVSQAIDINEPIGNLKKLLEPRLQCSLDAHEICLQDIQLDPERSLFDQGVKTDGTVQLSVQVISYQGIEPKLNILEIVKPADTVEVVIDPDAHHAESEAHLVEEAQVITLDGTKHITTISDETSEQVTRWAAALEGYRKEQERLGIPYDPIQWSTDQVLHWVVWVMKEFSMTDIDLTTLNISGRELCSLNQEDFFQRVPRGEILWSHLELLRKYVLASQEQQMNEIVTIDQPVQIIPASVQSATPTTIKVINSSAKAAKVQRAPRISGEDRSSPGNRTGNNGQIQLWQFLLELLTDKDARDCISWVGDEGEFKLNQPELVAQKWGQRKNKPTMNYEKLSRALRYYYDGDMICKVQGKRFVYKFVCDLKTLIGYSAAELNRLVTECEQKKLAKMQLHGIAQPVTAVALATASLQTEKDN
# Outline: as §1
# ERG = biological target: T4, ERG (Homo sapiens, UniProt P11308 1-479)
# T4 sequence: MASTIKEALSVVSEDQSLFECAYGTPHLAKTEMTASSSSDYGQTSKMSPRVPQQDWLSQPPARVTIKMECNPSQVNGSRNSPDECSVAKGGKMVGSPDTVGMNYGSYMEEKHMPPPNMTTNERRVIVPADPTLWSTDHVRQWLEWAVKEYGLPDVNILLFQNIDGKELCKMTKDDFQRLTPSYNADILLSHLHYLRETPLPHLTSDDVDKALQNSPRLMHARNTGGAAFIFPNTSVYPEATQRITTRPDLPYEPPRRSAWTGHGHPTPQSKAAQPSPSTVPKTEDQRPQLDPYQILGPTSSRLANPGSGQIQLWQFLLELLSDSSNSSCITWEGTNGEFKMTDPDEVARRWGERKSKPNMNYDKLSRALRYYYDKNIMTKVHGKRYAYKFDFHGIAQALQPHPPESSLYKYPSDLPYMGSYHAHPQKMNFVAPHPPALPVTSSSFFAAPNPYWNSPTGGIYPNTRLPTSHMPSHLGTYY
# Outline: as §1
# ELF1 = ELF1 (Homo sapiens, UniProt P32519 1-619)
# Outline: as §1
# EHF = biological target: T5, EHF (Homo sapiens, UniProt Q9NZC4 1-300)
# T5 sequence: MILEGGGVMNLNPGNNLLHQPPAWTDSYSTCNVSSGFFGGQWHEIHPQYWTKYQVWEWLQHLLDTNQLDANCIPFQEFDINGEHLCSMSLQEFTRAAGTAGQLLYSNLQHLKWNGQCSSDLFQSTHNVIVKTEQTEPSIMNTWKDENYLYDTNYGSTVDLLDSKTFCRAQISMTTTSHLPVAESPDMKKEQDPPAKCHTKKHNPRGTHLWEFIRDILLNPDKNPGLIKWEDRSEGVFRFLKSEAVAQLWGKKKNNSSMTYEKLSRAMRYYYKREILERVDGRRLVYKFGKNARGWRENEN
# Outline: as §1
# SPI1 = SPI1 (Homo sapiens, UniProt P17947 1-270)
# Outline: as §1
# SPIB = SPIB (Homo sapiens, UniProt Q01892 1-262)
# Outline: as §1
# ELK3 = biological target: T6, ELK3 (Homo sapiens, UniProt P41970 1-407)
# T6 sequence: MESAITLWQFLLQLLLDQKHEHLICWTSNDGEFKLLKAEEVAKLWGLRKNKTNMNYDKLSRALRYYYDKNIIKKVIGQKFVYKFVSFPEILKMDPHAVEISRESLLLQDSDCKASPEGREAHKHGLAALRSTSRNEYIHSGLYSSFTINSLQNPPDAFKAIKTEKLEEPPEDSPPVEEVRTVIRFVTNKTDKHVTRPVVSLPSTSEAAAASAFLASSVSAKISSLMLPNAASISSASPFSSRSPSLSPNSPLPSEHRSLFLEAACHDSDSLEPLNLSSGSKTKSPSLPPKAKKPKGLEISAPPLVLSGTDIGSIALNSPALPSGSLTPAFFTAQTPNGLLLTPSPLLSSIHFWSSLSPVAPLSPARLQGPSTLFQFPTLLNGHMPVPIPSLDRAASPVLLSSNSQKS
# Outline: as §1
# Chain of SPIB (Q01892 whole entry): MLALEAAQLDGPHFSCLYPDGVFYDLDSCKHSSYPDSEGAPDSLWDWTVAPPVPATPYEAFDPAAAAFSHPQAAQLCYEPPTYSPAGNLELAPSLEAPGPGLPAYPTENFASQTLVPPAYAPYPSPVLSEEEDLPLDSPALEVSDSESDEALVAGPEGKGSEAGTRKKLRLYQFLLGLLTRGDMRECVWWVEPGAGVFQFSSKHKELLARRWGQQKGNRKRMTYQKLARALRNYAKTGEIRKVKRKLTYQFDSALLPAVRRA
# Chain of ELF1 (P32519 whole entry): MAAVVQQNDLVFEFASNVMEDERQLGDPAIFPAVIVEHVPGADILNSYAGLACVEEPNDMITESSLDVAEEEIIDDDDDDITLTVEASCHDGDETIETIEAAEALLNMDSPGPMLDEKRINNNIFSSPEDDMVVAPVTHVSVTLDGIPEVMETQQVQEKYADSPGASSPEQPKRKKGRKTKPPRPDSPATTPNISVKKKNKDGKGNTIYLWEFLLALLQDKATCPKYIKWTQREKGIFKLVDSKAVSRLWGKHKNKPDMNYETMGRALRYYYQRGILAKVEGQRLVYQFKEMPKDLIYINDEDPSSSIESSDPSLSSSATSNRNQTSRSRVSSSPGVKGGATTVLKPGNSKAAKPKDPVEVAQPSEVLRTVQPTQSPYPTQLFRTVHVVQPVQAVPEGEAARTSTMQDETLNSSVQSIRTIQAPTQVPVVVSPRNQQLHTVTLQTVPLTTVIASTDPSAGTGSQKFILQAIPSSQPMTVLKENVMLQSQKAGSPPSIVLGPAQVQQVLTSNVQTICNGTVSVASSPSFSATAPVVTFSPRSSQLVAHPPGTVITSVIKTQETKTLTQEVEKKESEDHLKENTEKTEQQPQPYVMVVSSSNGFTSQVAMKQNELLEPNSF
sequence,measurement,setting,value
CCTCAA,binding signal,FLI1,"1.47 fold enrichment (6-mer frequency, TF over GST control)"
same,binding signal,ELK1,"1.32 fold enrichment (6-mer frequency, TF over GST control)"
same,binding signal,GABPA,"1.46 fold enrichment (6-mer frequency, TF over GST control)"
same,binding signal,ERG,"1.26 fold enrichment (6-mer frequency, TF over GST control)"
same,binding signal,ELF1,"1.32 fold enrichment (6-mer frequency, TF over GST control)"
same,binding signal,EHF,"1.39 fold enrichment (6-mer frequency, TF over GST control)"
same,binding signal,SPI1,"1.55 fold enrichment (6-mer frequency, TF over GST control)"
same,binding signal,SPIB,"1.42 fold enrichment (6-mer frequency, TF over GST control)"
same,binding signal,ELK3,"1.44 fold enrichment (6-mer frequency, TF over GST control)"
